In the supplement of paper PMC10849652:
About 8,800 targets were measured; listed, in parts, are those with a hit and a random draw of the rest. About 0.5% of all pairs of compound and target were hits. A number with no mark means an inactive call.

Key:
Test in all cases: log2 fold change, soluble protein after heating vs DMSO (PISA); higher = thermal stabilisation; K562 lysate, 10 uM; active = over 0.2 and 3.5 SD of the protein, either way, in both replicates (recomputed)
[1] = compound: Cc1cn(-c2cc(NC(=O)c3ccc(C)c(Nc4nccc(-c5cccnc5)n4)c3)cc(C(F)(F)F)c2)cn1 [nilotinib]
In short: (§1)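 Pellets of K562 cells were dounce-homogenised in PBS pH 7.4 with 1 mM MgCl2, and the crude extract was held at 1 mg/mL protein for a 30 min treatment with 10 μM compound. Aliquots were heated for 3 min over 48°C-58°C and pooled before NP-40 was added to 0.5% at 4°C. The supernatant from 21,000xg for 90 min was quantified by TMTpro 16plex LC-MS/MS with channel sums equalised. Values are reported from duplicates as log-two fold change in thermal stability relative to solvent controls.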

[2] = compound: Cc1nc(Nc2n[nH]c3c2CN(C(=O)N[C@H](CN(C)C)c2ccccc2)C3(C)C)c2sccc2n1
In short: as §1

[3] = compound: Cc1nc(Nc2ncc(C(=O)Nc3c(C)cccc3Cl)s2)cc(N2CCN(CCO)CC2)n1 [dasatinib]
In short: as §1

[4] = compound: Cc1ncc(-c2ccnc(Nc3ccc(S(C)(=O)=O)cc3)n2)n1C(C)C
In short: as §1

[5] = compound: Cn1cc(-c2ccc3c(c2)CCN3C(=O)Cc2cccc(C(F)(F)F)c2)c2c(N)ncnc21
In short: as §1

[6] = compound: Cn1cc(CNCC2CCN(c3ncc(C(=O)NO)cn3)CC2)c2ccccc21 [quisinostat]
In short: as §1

[7] = compound: Cn1cncc1[C@@](N)(c1ccc(Cl)cc1)c1ccc2c(c1)c(-c1cccc(Cl)c1)cc(=O)n2C [tipifarnib]
In short: as §1

[8] = compound: NC(=O)Nc1cc(-c2cccc(F)c2)sc1C(=O)N[C@H]1CCCNC1
In short: as §1

[9] = compound: NC(=O)c1cnc(N[C@@H]2CCCC[C@@H]2N)nc1Nc1cccc(-n2nccn2)c1
In short: as §1

[10] = compound: NC1(c2ccc(-c3nc4ccn5c(=O)[nH]nc5c4cc3-c3ccccc3)cc2)CCC1
In short: as §1

Sequence of UniProt Q16563 (Q16563 whole entry, looked up): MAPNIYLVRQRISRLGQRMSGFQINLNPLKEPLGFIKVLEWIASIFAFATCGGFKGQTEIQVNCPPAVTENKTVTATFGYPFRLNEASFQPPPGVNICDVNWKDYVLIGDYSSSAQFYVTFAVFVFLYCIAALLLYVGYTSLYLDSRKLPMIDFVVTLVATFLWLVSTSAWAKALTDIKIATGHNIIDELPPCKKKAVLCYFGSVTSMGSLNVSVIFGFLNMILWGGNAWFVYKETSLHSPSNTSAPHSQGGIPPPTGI
Sequence of UniProt O14975 (O14975 whole entry, looked up): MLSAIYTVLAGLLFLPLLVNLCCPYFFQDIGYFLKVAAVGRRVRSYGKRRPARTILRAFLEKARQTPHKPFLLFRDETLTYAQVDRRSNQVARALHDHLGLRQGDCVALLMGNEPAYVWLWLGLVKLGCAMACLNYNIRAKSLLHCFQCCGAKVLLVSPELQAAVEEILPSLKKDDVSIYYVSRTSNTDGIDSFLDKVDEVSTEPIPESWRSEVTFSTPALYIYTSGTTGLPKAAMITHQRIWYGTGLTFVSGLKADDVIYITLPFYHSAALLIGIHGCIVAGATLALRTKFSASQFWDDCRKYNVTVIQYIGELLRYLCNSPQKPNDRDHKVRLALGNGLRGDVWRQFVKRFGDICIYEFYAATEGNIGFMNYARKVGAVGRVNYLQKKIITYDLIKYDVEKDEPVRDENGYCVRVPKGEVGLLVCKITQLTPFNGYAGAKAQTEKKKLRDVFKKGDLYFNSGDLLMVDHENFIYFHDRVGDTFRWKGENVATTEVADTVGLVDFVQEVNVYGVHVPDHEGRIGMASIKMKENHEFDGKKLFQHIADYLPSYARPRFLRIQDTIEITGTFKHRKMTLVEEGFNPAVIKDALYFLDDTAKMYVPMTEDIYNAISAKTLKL
Sequence of UniProt Q96SB8 (Q96SB8 whole entry, looked up): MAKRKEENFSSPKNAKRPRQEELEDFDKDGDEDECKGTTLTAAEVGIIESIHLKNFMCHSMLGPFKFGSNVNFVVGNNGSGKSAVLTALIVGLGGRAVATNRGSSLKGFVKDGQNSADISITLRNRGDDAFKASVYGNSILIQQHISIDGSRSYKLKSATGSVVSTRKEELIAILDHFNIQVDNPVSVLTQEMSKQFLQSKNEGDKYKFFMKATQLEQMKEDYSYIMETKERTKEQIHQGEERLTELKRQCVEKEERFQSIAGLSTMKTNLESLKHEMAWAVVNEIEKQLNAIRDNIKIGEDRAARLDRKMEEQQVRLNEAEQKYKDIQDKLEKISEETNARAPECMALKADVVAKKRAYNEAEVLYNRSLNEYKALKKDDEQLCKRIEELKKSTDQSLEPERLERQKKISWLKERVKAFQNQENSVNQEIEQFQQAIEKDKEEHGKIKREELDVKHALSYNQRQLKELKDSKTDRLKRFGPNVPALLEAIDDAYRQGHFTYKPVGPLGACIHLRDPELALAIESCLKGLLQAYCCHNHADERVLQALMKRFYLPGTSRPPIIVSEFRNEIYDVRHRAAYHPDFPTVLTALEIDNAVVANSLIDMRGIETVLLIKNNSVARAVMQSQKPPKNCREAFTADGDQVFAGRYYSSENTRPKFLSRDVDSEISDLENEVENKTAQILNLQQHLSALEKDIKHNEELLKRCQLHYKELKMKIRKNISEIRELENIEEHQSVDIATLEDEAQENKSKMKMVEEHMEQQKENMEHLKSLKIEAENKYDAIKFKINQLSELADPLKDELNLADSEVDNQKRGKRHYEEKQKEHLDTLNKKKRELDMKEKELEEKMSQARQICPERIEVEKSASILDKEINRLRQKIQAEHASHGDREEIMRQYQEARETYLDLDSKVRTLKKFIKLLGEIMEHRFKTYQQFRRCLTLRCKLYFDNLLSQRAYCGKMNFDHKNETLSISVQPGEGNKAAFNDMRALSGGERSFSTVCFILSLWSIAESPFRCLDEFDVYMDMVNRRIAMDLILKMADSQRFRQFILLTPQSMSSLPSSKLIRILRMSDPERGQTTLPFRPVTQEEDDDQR
Sequence of UniProt Q96JI7 (Q96JI7 whole entry, looked up): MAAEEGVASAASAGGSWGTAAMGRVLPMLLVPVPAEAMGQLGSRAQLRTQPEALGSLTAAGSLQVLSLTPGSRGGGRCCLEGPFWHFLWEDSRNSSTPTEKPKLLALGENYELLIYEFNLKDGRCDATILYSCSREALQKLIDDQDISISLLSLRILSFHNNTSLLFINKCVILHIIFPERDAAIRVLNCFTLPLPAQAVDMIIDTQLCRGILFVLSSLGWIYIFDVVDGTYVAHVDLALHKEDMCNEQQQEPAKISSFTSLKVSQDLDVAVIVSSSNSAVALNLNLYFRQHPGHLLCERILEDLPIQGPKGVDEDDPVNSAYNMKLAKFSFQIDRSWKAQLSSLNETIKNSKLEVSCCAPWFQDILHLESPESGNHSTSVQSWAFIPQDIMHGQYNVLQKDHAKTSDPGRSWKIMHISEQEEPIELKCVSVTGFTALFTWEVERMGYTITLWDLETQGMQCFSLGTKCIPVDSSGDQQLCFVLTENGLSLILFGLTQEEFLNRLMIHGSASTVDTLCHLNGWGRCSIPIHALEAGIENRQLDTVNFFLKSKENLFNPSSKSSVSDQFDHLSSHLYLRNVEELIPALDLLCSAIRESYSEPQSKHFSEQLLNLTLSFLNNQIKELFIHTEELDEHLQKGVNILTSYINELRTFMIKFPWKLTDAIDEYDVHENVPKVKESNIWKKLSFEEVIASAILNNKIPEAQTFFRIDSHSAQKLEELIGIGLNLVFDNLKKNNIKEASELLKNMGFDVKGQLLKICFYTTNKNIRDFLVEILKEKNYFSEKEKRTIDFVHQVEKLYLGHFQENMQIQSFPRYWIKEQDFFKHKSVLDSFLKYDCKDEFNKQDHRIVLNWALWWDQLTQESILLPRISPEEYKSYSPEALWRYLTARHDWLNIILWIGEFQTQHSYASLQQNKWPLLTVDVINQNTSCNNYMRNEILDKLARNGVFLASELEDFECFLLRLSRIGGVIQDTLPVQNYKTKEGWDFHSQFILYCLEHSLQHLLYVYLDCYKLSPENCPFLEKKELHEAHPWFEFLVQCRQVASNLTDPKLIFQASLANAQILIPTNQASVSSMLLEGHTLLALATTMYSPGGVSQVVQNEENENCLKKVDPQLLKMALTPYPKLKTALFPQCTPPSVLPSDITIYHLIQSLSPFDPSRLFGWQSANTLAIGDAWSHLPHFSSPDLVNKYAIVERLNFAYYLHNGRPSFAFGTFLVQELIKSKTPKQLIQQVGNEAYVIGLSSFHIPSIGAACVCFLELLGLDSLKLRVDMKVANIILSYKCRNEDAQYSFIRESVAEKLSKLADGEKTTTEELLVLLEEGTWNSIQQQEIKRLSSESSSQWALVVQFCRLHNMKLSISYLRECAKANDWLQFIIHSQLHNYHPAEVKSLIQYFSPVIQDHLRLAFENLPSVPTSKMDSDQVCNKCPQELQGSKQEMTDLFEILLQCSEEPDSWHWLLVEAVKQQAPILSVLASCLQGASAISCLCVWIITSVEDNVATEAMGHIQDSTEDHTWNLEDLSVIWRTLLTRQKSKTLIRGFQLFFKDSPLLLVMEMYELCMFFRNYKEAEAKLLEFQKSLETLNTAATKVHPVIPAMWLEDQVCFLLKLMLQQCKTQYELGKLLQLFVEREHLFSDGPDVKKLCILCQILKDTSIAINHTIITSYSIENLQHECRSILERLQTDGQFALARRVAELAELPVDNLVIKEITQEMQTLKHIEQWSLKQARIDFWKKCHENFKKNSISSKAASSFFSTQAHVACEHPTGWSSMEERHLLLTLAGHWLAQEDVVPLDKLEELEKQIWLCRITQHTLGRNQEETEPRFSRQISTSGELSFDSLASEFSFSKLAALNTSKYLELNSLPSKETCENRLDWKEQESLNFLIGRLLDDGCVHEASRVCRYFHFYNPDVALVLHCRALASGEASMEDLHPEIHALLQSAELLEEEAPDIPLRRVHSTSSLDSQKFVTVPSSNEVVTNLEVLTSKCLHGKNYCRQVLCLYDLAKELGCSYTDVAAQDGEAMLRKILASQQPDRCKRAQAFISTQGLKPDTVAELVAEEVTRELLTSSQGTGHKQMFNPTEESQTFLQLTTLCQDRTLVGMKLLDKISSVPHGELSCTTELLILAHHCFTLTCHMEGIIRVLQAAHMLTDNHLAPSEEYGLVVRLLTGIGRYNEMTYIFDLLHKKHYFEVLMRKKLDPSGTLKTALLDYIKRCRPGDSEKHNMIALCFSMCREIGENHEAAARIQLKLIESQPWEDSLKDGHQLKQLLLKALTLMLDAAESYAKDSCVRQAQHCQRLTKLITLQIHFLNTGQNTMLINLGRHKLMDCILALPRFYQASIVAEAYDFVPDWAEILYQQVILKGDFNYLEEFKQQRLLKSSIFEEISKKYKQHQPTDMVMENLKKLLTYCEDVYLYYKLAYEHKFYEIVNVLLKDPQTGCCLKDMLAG
Sequence of UniProt O43808 (O43808 whole entry, looked up): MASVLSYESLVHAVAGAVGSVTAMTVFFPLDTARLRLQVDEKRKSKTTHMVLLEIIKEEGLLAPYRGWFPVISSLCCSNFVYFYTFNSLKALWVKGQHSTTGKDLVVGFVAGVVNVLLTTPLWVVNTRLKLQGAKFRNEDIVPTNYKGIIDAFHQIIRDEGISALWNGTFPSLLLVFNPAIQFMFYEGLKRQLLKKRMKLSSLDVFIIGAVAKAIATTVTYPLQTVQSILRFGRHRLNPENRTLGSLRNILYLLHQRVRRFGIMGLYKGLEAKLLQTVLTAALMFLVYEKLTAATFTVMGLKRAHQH
Sequence of UniProt Q99961 (Q99961 whole entry, looked up): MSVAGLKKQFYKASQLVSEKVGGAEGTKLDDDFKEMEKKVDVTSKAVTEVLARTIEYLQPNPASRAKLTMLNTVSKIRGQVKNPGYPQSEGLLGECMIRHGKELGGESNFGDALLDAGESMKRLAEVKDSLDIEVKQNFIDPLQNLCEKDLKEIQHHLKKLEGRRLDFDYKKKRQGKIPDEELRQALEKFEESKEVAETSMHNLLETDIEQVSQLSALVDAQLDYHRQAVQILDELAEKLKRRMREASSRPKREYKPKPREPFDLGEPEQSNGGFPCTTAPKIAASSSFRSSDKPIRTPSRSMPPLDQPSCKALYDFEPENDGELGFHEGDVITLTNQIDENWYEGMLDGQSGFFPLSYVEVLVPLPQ

Row | Target | log2 fold change [1] | log2 fold change [2] | log2 fold change [3] | log2 fold change [4] | log2 fold change [5] | log2 fold change [6] | log2 fold change [7] | log2 fold change [8] | log2 fold change [9] | log2 fold change [10]
1 | TANK (UniProt Q92844) | -0.067 | 0.461 (active) | 0.069 | 0.04 | 0.088 | -0.053 | -0.071 | 0.161 | 0.042 | 0.01
2 | SSBP3 (UniProt Q9BWW4) | -0.005 | 0.061 | -0.015 | 0.014 | 0.016 | 0.018 | 0.028 | -0.035 | -0.029 | -0.097
3 | SLC27A2 (UniProt O14975) | 0.056 | -0.027 | 0.038 | -0.053 | -0.011 | -0.078 | 0.031 | -0.06 | -0.033 | 0.029
4 | SPR (UniProt P35270) | -0.063 | 0.01 | 0.201 | 0.012 | 0.075 | 0.077 | 0.035 | 0.01 | 0.02 | 0.009
5 | SH3GL1 (UniProt Q99961) | -0.01 | 0.029 | -0.024 | 0.01 | -0.009 | -0.046 | 0.015 | 0.004 | 0.006 | 0.033
6 | SMN1 (UniProt Q16637) | 0.012 | 0.019 | -0.005 | -0.023 | 0.05 | -0.146 | 0 | -0.001 | 0.047 | 0
7 | STAT2 (UniProt P52630) | -0.017 | 0.006 | -0.024 | -0.086 | 0.025 | -0.117 | -0.024 | 0.054 | 0.016 | -0.016
8 | SMC6 (UniProt Q96SB8) | 0.006 | 0 | -0.021 | -0.019 | 0.012 | -0.012 | -0.06 | 0.034 | 0.001 | 0.013
9 | STK39 (UniProt Q9UEW8) | -0.104 | 0.071 | -0.045 | -0.024 | 0.046 | -0.084 | -0.053 | 0.053 | 0.058 | -0.082
10 | SPG11 (UniProt Q96JI7) | -0.024 | 0.026 | -0.052 | 0.026 | 0.025 | -0.048 | -0.007 | -0.017 | 0.05 | -0.046
11 | SKA3 (UniProt Q8IX90) | -0.046 | -0.018 | -0.028 | 0.023 | 0.002 | -0.093 | -0.02 | 0.044 | 0.034 | -0.004
12 | SLC25A17 (UniProt O43808) | -0.049 | 0.006 | 0.01 | 0.032 | 0.023 | -0.125 | -0.068 | 0.028 | 0.038 | -0.026
13 | STK25 (UniProt O00506) | 0.037 | 0.265 | 0.235 | 0.026 | 0.059 | 0.013 | -0.027 | 0.165 | 0.032 | -0.009
14 | TARBP1 (UniProt Q13395) | -0.045 | 0.036 | -0.03 | -0.003 | 0.046 | -0.158 | 0.007 | 0.142 | 0.007 | -0.021
15 | SYPL1 (UniProt Q16563) | -0.005 | -0.006 | 0.013 | 0.025 | -0.014 | -0.075 | 0.034 | -0.002 | -0.013 | -0.044
